Test results from PubChem BioAssay (EPA / NIEHS).
Inconclusive results are not listed. Activity calls are given as the source filed them. The calls were made as follows, unless noted: active = hit-call score of the fitted dose curve at least 0.9, where 1 is the maximum; inactive = score below 0.9.

What was measured:
[1] = CCTE_Mundy_HCI_Cortical_Synap_Neur_Matur_NeuriteSpotCountPerNeuriteLength: CCTE's Synaptogenesis and Neurite Maturation Assay in rat cortical cells for Neurite Spot Count per Neurite Length, Mundy Lab (AID 2284210)
Outline: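 Read-out: synaptophysin puncta counted along MAP2-stained neurites, normalised to neurite length, by automated high-content imaging. Rat cortical cells; AraC DIV 5; chemical dosing DIV 7; termination DIV 12. DMSO baseline.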

[2] = CCTE_Mundy_HCI_Cortical_Synap_Neur_Matur_BPCount: CCTE's Synaptogenesis and Neurite Maturation Assay in rat cortical cells for Branch Point Count, Mundy Lab (AID 2284211)
Outline: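 In this multiplexed morphology assay, cortical cells from rat receive chemicals at DIV 7 and are fixed at DIV 12, then immunostained and imaged; branch points are counted, with DMSO as baseline.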

[3] = CCTE_Mundy_HCI_Cortical_NOG_NeuriteCount: CCTE's Neurite Outgrowth Assay in rat cortical cells for Neurite Count, Mundy Lab (AID 2284212);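 also: cells fixed about two days after chemical exposure began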
Outline: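 Rat cortical primary cells; compound added 2 h post-plating, 1/10 dilution of working solution. Anti-betaIII-tubulin/AF488 ICC; ArrayScan neurite count vs DMSO.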

[4] = CCTE_Mundy_HCI_Cortical_NOG_NeuriteLength: CCTE's Neurite Outgrowth Assay in rat cortical cells for Neurite Length, Mundy Lab (AID 2284213);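 as to AC50: neurites imaged about 48 to 50 h after chemical exposure began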
Outline: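 First, rat primary cortical cells were plated and, 2 h later, given test chemical as a 1/10 dilution. Finally, βIII-tubulin immunostaining enabled automated imaging of neurite length.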

[5] = CCTE_Mundy_HCI_Cortical_Synap_Neur_Matur_NeuriteLength: CCTE's Synaptogenesis and Neurite Maturation Assay in rat cortical cells for Neurite Length, Mundy Lab (AID 2284214)
Outline: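 DMSO-normalised neurite length, from high-content imaging of anti-MAP2-stained rat cortical cells fixed at DIV 12. Glia were suppressed with AraC (DIV 5) before chemical exposure from DIV 7.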

[6] = CCTE_Mundy_HCI_Cortical_Synap_Neur_Matur_NeuriteSpotCountPerNeuron: CCTE's Synaptogenesis and Neurite Maturation Assay in rat cortical cells for Neurite Spot Count per Neuron Count, Mundy Lab (AID 2284215)
Outline: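 High-content imaging counts synaptophysin puncta along MAP2-labelled neurites per neuron after chemical exposure of rat cortical cells from DIV 7 to termination at DIV 12 (AraC added DIV 5). Loss of signal relative to DMSO.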

[7] = TAMU_PeakParms_SingleDonor1434_Chronotropy: Texas A&M University (TAMU) 1.5-hr Human Induced Pluripotent Stem Cell (iPSC)-derived Cardiomyocytes Calcium (Ca+2) Flux Assay for Cardiotoxicity: Chronotropy (changes in peak frequency) (AID 2284217); details: actives raise or lower the signal
Outline: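 iPSC-derived cardiomyocytes (single donor 1434) dosed at 0.2, 1, 10 and 100 uM in 0.5% DMSO for 1.5 h at 37C; Ca2+ dye fluorescence gave average beat frequency. Zero-beat points removed; bidirectional fit versus DMSO, POD as EC05.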

[8] = CCTE_Mundy_HCI_Cortical_Synap_Neur_Matur_SynapseCount: CCTE's Synaptogenesis and Neurite Maturation Assay in rat cortical cells for Synapse Count, Mundy Lab (AID 2284218)
Outline: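 Endpoint: synapses/neuron by HCI (synaptophysin puncta on MAP2-labelled neurites, Hoechst nuclei). Rat primary cortical cells, AraC DIV 5, dosed DIV 7, fixed DIV 12; DMSO negative control.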

[9] = CCTE_Mundy_HCI_Cortical_Synap_Neur_Matur_NeuriteCount: CCTE's Synaptogenesis and Neurite Maturation Assay in rat cortical cells for Neurite Count, Mundy Lab (AID 2284222);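 also: exposure from day 7 to day 12 in vitro with readout at day 12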
Outline: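 Rat primary cortical cells; AraC added at DIV 5, chemicals dosed with media change at DIV 7 through DIV 12. MAP2/synaptophysin/Hoechst immunostaining, high-content imaging of neurite number; fitted relative to DMSO.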

[10] = CCTE_Mundy_HCI_Cortical_Synap_Neur_Matur_CellBodySpotCount: CCTE's Synaptogenesis and Neurite Maturation Assay in rat cortical cells for Cell Body Spot Count, Mundy Lab (AID 2284223)
Outline: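 High-content imaging counts synaptophysin puncta on neuronal cell bodies per neuron after MAP2/synaptophysin immunostaining. Rat primary cortical cells, glia arrested with AraC at DIV 5, were exposed DIV 7–12; signal decrease measured against DMSO.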

[11] = CCTE_Mundy_HCI_Cortical_NOG_NeuronCount: CCTE's Neurite Outgrowth Assay in rat cortical cells for Neuron Count, Mundy Lab (AID 2284236; active = hit-call score of the fitted dose curve at least 0.9, where 1 is the maximum;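 also: neurons counted by imaging betaIII-tubulin and Hoechst stained cortical cells; cells exposed to compound for about 48 hours before fixation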)
Outline: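 Read-out: neuron number by high-content imaging of betaIII-tubulin (Alexa Fluor-488) and Hoechst-labelled rat primary cortical cells.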

[12] = CCTE_Mundy_HCI_Cortical_NOG_BPCount: CCTE's Neurite Outgrowth Assay in rat cortical cells for Branch Point Count, Mundy Lab (AID 2284237);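 as to AC50: branch points counted about two days after chemical exposure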
Outline: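 Measured 50.33 h after dosing, this morphology endpoint uses rat primary cortical cultures labelled for betaIII-tubulin. Branch points are quantified by high-content imaging, with DMSO as negative control and baseline.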

[13] = CCTE_Mundy_HCI_hNP1_Casp3_7: CCTE's Caspase-Glo 3/7 Assay in human neuroprogenitor cells for Apoptosis, Mundy Lab (AID 2284240)
Outline: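 Luminescent caspase-3/7 readout, 26.5 h post-dose, in human neural progenitor cells from WA09 embryonic stem cells. Cells grew 40–44 h at 37 °C, 5% CO2 before chemical addition. Activity analysed as signal increase over DMSO baseline.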

[14] = CCTE_Mundy_HCI_hNP1_CellTiter: CCTE's Cell Titer-Glo 2 Assay in human neuroprogenitor cells for Viability, Mundy Lab (AID 2284241; active = hit-call score of the fitted dose curve at least 0.9, where 1 is the maximum;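 as to AC50: a hit is a drop in ATP luminescence versus DMSO meaning reduced viability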)
Outline: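 Viability read as luminescent ATP content (CellTiter-Glo, 30 min room temperature) twenty-four hours after dosing, relative to DMSO. Cells: WA09-derived hNP1 neuroprogenitors on poly-L-ornithine/laminin, plated 40 to 44 hours before chemical.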

[15] = TAMU_HCS_1.5hr_SingleDonor1434_Cytotoxicity: Cytotoxicity Assessment using High-content Screening (HCS) Fluorescent Imaging for the Texas A&M University (TAMU) 1.5-hr Human Induced Pluripotent Stem Cell (iPSC)-derived Cardiotoxicity Assay (AID 2284234; active = hit-call score of the fitted dose curve at least 0.9, where 1 is the maximum)
Outline: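 Nuclear counts from Hoechst 33342 imaging define cytotoxicity here, with EC10 (10% cell-count loss relative to DMSO) as point of departure. iPSC cardiomyocytes received 0.2-100 uM test chemical in 0.5% DMSO for 1.5 h at 37 C.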

[16] = TAMU_PeakParms_SingleDonor1434_QT: Texas A&M University (TAMU) 1.5-hr Human Induced Pluripotent Stem Cell (iPSC)-derived Cardiomyocytes Calcium (Ca+2) Flux Assay for Cardiotoxicity: QT (decay-rise ratio) (AID 2284235; active = hit-call score of the fitted dose curve at least 0.9, where 1 is the maximum)
Outline: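 Decay/rise ratio of calcium-flux fluorescence scored after 90 min exposure (37C) of donor 1434 iPSC cardiomyocytes to 0.2–100 uM (0.5% DMSO). Beat-cessation and severe-notch points removed; POD is EC05, a 5% rise over DMSO.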

[17] = CCTE_Mundy_HCI_hN2_NOG_NeuriteCount: CCTE's Neurite Outgrowth Assay in human hN2 cells for Neurite Count, Mundy Lab (AID 2284219; active = hit-call score of the fitted dose curve at least 0.9, where 1 is the maximum)
Outline: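 In this morphology assay, hNP1-derived neurons received test chemical 2 h post-plating and were fixed two days later in warm paraformaldehyde/sucrose containing Hoechst 33342. Neurites, labelled by rabbit anti-βIII-tubulin (1:800) and Alexa Fluor-488 (1:500), were counted automatically.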

[18] = CCTE_Mundy_HCI_hN2_NOG_NeuriteLength: CCTE's Neurite Outgrowth Assay in human hN2 cells for Neurite Length, Mundy Lab (AID 2284220; active = hit-call score of the fitted dose curve at least 0.9, where 1 is the maximum)
Outline: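 Read-out is neurite length from high-content imaging of βIII-tubulin/Alexa Fluor-488-labelled neurons, referenced to DMSO controls.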

[19] = CCTE_Mundy_HCI_hN2_NOG_NeuronCount: CCTE's Neurite Outgrowth Assay in human hN2 cells for Neuron Count, Mundy Lab (AID 2284221; active = hit-call score of the fitted dose curve at least 0.9, where 1 is the maximum)
Outline: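 Read-out is the number of betaIII-tubulin-positive neurons imaged by automated high-content analysis, with DMSO as negative control.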

[20] = CCTE_Mundy_HCI_hNP1_Pro_ResponderAvgInten: CCTE's Proliferation Assay in human neuroprogenitor cells, Mundy Lab (AID 2284224; active = hit-call score of the fitted dose curve at least 0.9, where 1 is the maximum;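 also: human neural progenitor cells hNP1 derived from WA09 embryonic stem cells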)
Outline: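 Proliferation read as average intensity of BrdU-positive cells, imaged at 26.25 h post-dosing: chemical exposure started after 40–44 h culture, BrdU during final 4 h, paraformaldehyde fixation. Positive-direction fit relative to DMSO.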

Measured: AC50

O=C1O[C@H]([C@@H](O)CO)C(O)=C1O
not listed: [15] | [16] | [17] | [18] | [19] | [20]
inactive: all other assays above

c1ccc2ccccc2c1
inactive: [15] | [16]
active: [7] 9.92 µM

Oc1ccccc1
not listed: [7] | [11] | [15] | [16] | [20]
inactive: all other assays above

CCCOC(=O)c1cc(O)c(O)c(O)c1
inactive: [15]
active: [7] 50 µM | [16] 22.1 µM

CN(C)c1ccc(C(=C2C=CC(=[N+](C)C)C=C2)c2ccc(N(C)C)cc2)cc1
active: [15] 4.8 µM | [16] 0.352 µM
inactive: [7]

CC/C(=C(/CC)c1ccc(O)cc1)c1ccc(O)cc1
inactive: [1] | [7] | [9] | [10] | [20] | [16]
active: [2] 8.64 µM | [3] 22.6 µM | [4] 23.7 µM | [5] 9.46 µM | [6] 14.3 µM | [8] 15.4 µM | [17] 9.12 µM | [18] 7.97 µM | [19] 3.72 µM | [15] 50 µM | [11] 28.9 µM | [12] 12.8 µM | [13] 26.5 µM | [14] 29.7 µM

CC(C)(c1cc(Br)c(O)c(Br)c1)c1cc(Br)c(O)c(Br)c1
inactive: [7]
active: [15] 84.8 µM

CN1C(=O)CC[C@H]1c1cccnc1
not listed: [7] | [11] | [15] | [16] | [20]
inactive: all other assays above
